Screening data from PubChem BioAssay.
Rows were chosen to be rich in hits. Some 2.4% of all compounds tested hit in one or more screens of this group.
D2 ag-1 – Beta-Arrestin HTS for Positive Allosteric Modulators of the Human D2 Dopamine Receptor: Agonists; D(2) dopamine receptor (Homo sapiens), P14416; DiscoveRx PathHunter D2 beta-arrestin, luminescence, 90 min; 100% = 57 uM dopamine signal; activation, % (no concentration beside the values); hit rate 0.084% among 360,000; AID 624465, 2012; in the data active = activation above about 40%
Target sequence (P14416 whole entry, looked up): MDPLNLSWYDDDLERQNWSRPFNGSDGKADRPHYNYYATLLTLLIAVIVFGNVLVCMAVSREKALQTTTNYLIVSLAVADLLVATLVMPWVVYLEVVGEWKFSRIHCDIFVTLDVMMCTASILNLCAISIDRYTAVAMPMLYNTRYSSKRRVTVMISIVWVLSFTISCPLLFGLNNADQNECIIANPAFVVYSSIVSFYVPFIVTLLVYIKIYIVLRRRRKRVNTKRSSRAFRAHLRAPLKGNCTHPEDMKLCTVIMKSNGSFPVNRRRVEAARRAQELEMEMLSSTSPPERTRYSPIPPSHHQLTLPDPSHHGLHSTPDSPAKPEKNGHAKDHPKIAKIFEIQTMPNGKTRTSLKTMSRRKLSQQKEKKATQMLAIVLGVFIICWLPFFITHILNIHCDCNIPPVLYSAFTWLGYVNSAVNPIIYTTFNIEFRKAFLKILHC
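DiscoveRx PathHunter D2 beta-arrestin cells (2,100/well) attached overnight, then compound-stimulated 90 min at 37 C in HBSS/10 mM HEPES/0.1% Tween-20 buffer; beta-galactosidase complementation read by luminescence after 1 h at ambient temperature. Dopamine 57 uM final (EC100) as control.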
D2 PAM-1 – Beta-Arrestin HTS for Positive Allosteric Modulators of the Human D2 Dopamine Receptor: Potentiators; D(2) dopamine receptor (Homo sapiens), P14416; DiscoveRx D2 beta-arrestin cells, luminescence, 90 min; 100% = 57 uM dopamine signal; potentiation, % (test concentration not listed); hit rate 0.23% among 360,000; AID 624464, 2012; in the data active = potentiation above about 50%
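PathHunter beta-arrestin assay in DiscoveRx D2 cells. Compounds were added with an EC20 of dopamine (50 nM final) for 90 min at 37 deg C. Luminescence was read 1 h after detection reagent, with 57 uM dopamine as the EC100 control.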
D2 PAM-2 – HTS Assay for Positive Allosteric Modulators of the Human D2 Dopamine Receptor: Primary Screen for Potentiators. D(2) dopamine receptor (Homo sapiens), P14416. HEK293 T-REx D2, calcium flux, EC20 dopamine potentiation. potentiation, % at 10 µM. hit rate 0.34% among 340,000. AID 485347, 2010;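 active = potentiation over 3 SD above the plate norm, cut at about 30% in these data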; note: 0% is about no effect
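Potentiation of an EC20 dopamine calcium response measured kinetically over 180 s, after a preceding 180 s compound-only read flagging agonists. Cells: inducible Hek293 Trex D2 line, 4000/well, cultured overnight at 30 C before dye loading.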
D2 ag-2 – HTS Assay for Allosteric Agonists of the Human D2 Dopamine Receptor: Primary Screen for Agonists; HEK293 T-REx D2 cells, calcium flux agonist mode; activation, % at 2 µM; hit rate 0.53% among 340,000;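 active = activation over 3 SD above normal in the single-dose calcium agonist read, cut at about 30% in these data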; note: 0% is about no effect
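Calcium-flux readout, 1 cycle/sec over 180 s following compound pin transfer, in inducible HEK293 Trex D2 cells (force-coupled); dopamine controls included. Positive calcium responses during this window marked compounds as potential agonists.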
D2 antag – HTS Assay for Allosteric Antagonists of the Human D2 Dopamine Receptor: Primary Screen for Antagonists | D(2) dopamine receptor (Homo sapiens), P14416 | HEK293 TREx D2 cells, calcium flux, dopamine EC80 | inhibition, % at 10 µM | hit rate 2% among 340,000 | AID 485344, 2010; in the data active = inhibition above about 30%; inactive = below that, where a call was filed; note: 0% is about no effect
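In this primary screen, negative modulation is detected by tracking calcium flux after an EC80 dopamine challenge in inducible HEK293 T-REx D2 cells preexposed to test compound for 180 s.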
Active calls of the source: *; ? = inconclusive; . = not tested or not shown; ! = a repeat was not active.

SMILES	D2 ag-1	D2 PAM-1	D2 PAM-2	D2 ag-2	D2 antag
Cc1csc2nc(COc3ccc(NC(=O)COc4ccccc4F)cc3)cc(=O)n12	.	.	3	0	.
C/C(=N\NC(=O)CC#N)c1ccc(Oc2ccccc2)cc1	-3	-3	39*	1	5
O=C(Nc1ccccc1[N+](=O)[O-])c1csnn1	.	.	-7	.	.
CCOc1ccccc1N(CC(=O)Nc1ccc(OC)c(Cl)c1)S(=O)(=O)c1ccccc1	.	.	2	-1	.
CCc1ccc(NC(=O)C2CCC(CNS(=O)(=O)c3cccs3)CC2)cc1 (stereo not given)	.	.	-6	.	.
Nc1nc(N)nc(-c2cccc(Cl)c2)n1	-2	-9	-3	0	32*
Cc1ccc(OCCN2CCN(C(=O)CCC(=O)Nc3nnc(C(C)C)s3)CC2)cc1	3	-42	8	0	-5
COc1cccc(CN2CCC(C(=O)N3CCN(Cc4ccc5c(c4)OCO5)CC3)CC2)c1	-4	-21	-1	1	5
CCNC(=S)N(CCc1c(C)[nH]c2ccc(OC)cc12)Cc1cccnc1	0	5	33*	-1	-19
Cc1ccc(-n2nc(CO)c(C(=O)NCc3cccnc3)n2)cc1C	.	.	-2	-1	.
CC(NC(=O)C(=O)Nc1c2c(nn1-c1ccccc1)CSC2)c1ccccc1 (stereo not given)	.	.	-2	.	.
O=C(Nc1ccc2c(c1)C(=O)OC2)c1ccc(C(F)(F)F)cc1	-3	-15	-15	-1	34*
COc1ccc(Cl)cc1NC(=S)N1CCN(c2ccccn2)CC1	2	-4	-8	21	35*
CC(C)OC(=O)c1ccc(NC(=O)c2cncc(Br)c2)cc1	1	4	4	1	45*
COCCCNCCCOc1ccc(Cl)cc1Br	-1	-46	-20	-1	-39
CCOC(=O)c1cc(OC(=O)c2cc(OC)c(OC)c(OC)c2)n(-c2ccccc2)n1	.	.	3	0	.
COc1ccc(S(=O)(=O)N(C(=O)c2ccco2)c2cc3sc(=O)oc3c3ccccc23)cc1	?	97*	2	0	0
CCCCn1cc2c(c1-c1ccccc1Br)c(=O)n(C)c(=O)n2C	.	.	0	0	.
Fc1ccc2c(c1)Sc1ccc(Cl)cc1CC2N1CCN(CCC2OCCO2)CC1 (stereo not given)	-8	-25	.	.	.
COc1ccc(OCc2nnc(SCC(=O)Nc3ccc(C)cc3)o2)cc1	-1	2	7	0	-11
O=C1CS(=O)(=O)C2(C(=O)N(Cc3cccc(F)c3)c3ccccc32)N1c1ccccc1 (stereo not given)	.	.	-2	.	.
COc1ccccc1N1CCN(C2CCCN(Cc3cccc(O)c3)C2)CC1 (stereo not given)	-2	-2	-19	1	49*
Cc1nn(CC(C)C(=O)N2CCN(S(=O)(=O)c3ccc(Cl)cc3)CC2)c(C)c1C (stereo not given)	-4	-3	-16	2	32*
CCOc1ccc(N(C(=O)c2ccccc2F)S(=O)(=O)c2ccc3c(c2)n(C)c(=O)n3C)cc1	.	.	1	0	.
O=C(CCNS(=O)(=O)c1ccccc1)NCCCSc1ccccc1	-4	-12	-1	-1	11
SMILES	D2 ag-1	D2 PAM-1	D2 PAM-2	D2 ag-2	D2 antag
O=S(=O)(NCc1ccccc1)c1ccc(S(=O)(=O)N2CCCCC2)cc1	-2	0	-4	0	5
CN1CCN(c2oc(-c3ccccc3)nc2S(=O)(=O)c2ccc(Br)cc2)CC1	-4	-28	-25	0	31*
COc1ccc(N(CCC(=O)O)S(=O)(=O)c2ccc(C)c(C)c2)cc1	0	-3	-6	0	5
COc1ccc2[nH]c3c(c2c1)CCN1C(=O)N([C@@H](C)C(=O)NC2CC2)C(=O)[C@]31C	8	0	-1	30*	3
Cc1cc(Oc2c(C(F)(F)F)oc3c(CN4CCC(C)CC4)c(O)ccc3c2=O)cc(C)c1Cl	.	.	.	0	.
CCC(C)NCCCCOc1ccc(Cl)cc1C (stereo not given)	-4	-26	.	.	.
Cc1cc(NS(=O)(=O)c2ccccc2)c(C)c(Cl)c1O	10	61*	-3	0	0
O=C(CCN1CCc2ccccc2C1)Nc1ccccc1	0	-36	-24	0	57*
Cc1ccc2c(c1)C(C)CC(C)(C)N2C(=O)CN1CCN(C)CC1 (stereo not given)	-5	-31	-20	-1	36*
CN1CCN(CCCNC(=O)CN2C(=O)COc3ccccc32)CC1	-7	0	-2	0	-7
O=C(c1cc(-c2ccccc2Cl)on1)N1CCN(C(=O)c2ccco2)CC1	-2	-18	-1	0	4
CN(C)c1ccc(C(=O)N2CCC2(C)C(=O)O)cc1 (stereo not given)	-1	-2	.	.	.
CC1(c2ccccc2Cl)NC(=O)N(CC(=O)Nc2ccc(N3CCCCC3)cc2)C1=O (stereo not given)	-3	1	-8	1	35*
C=CC(C)(C)c1[nH]cnc1/C=C1\NC(=O)C(C(C)C)NC1=O (stereo not given)	1	1	6	1	76*
COc1cc(O)c(C(CCN2CCN(c3ccccc3)CC2)c2cc(OC)c(OC)c(OC)c2)c(OC)c1 (stereo not given)	-2	-24	-23	1	67*
O=C(CCCCl)N1CCc2[nH]c3ccccc3c2C1	10	-26	-17	19	32*
Cc1cccc(OCc2nnc(SCC(=O)NCC3CCCO3)n2C)c1 (stereo not given)	-1	-4	37*	0	7
Cc1ccc(C(=O)Nc2oc(-c3ccccc3)cc2C#N)cc1	-4	-16	-31	1	31*
C=CCOc1ccccc1CN1CCC(CO)(CCOc2ccccc2)CC1	-1	-10	-20	-1	64*
O=C1CN=C(Nc2ccccc2Cl)N1c1ccccc1	-5	1	-5	2	36*
Cc1ccc2oc(=O)n(CCNC(=O)Nc3ccccc3Cl)c2c1	.	.	-2	-1	.
O=C(Cn1cccc1C(=O)c1ccccc1)NCCCN1CCOCC1	-1	-21	-6	1	4
COc1ccc(C(=O)N2CCN(Cc3cc(=O)n4nc(-c5ccccc5C)sc4n3)CC2)cc1OC	.	.	-2	0	.
COc1cccc(-c2cc3c(-n4cccc4)ncnc3o2)c1	-3	-15	9	-1	37*
